In the supplement of paper PMC11732987, “Enantioselective OTUD7B fragment discovery through chemoproteomics screening and high-throughput optimisation” (Communications Chemistry, 2025):
Values without a mark were called inactive.

Tests used:
Assay in all cases: log2 ratio of Biotin-Ahx-Ub-VS probe labelling (fragment/DMSO); higher = less target engagement (more negative = stronger competition), active = hit call of the paper (q ≤ 0.05, log2 ratio ≤ -1)
Conditions in all cases: compound concentration: 200 uM; treatment time: 3 h
ALG13 = target: T1, ALG13 (UniProt Q9NP73)
T1 sequence (whole entry): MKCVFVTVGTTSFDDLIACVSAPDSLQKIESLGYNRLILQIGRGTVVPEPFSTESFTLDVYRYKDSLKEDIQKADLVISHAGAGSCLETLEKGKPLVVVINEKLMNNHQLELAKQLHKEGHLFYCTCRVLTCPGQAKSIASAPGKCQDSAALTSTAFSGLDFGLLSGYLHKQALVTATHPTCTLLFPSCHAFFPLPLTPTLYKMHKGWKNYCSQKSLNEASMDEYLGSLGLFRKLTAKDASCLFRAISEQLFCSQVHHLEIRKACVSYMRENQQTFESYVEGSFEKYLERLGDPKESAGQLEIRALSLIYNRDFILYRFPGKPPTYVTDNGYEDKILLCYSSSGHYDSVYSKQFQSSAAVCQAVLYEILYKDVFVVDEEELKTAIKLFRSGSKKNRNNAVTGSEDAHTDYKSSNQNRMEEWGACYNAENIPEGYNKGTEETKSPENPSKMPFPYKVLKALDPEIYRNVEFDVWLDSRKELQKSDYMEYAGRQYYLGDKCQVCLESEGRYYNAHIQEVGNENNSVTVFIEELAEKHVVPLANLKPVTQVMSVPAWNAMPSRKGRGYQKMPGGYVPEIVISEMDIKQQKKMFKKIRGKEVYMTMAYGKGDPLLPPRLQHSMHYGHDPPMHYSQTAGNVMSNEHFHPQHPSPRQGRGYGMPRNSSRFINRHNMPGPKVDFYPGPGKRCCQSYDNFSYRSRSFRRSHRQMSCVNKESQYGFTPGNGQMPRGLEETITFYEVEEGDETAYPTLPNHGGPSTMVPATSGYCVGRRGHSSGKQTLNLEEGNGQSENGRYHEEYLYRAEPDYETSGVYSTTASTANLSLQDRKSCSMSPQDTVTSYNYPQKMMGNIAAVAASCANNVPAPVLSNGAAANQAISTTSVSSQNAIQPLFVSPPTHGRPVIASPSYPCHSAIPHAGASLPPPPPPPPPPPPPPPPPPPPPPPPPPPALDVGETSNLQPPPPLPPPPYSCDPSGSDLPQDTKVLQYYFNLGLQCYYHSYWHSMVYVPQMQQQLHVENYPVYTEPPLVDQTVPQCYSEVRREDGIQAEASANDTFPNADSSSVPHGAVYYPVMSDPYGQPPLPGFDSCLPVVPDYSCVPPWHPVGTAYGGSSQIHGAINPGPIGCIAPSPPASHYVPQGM
How it was run: (§1)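 Lysate from HEK293T cells, 495 µg per sample in Tris/CHAPS/IGEPAL buffer with protease inhibitors, was treated for 3 h in triplicate with fragment at 200 µM or vehicle. Biotin-Ahx-Ub-VS was next added at 0.5 µM final for 1 h. The labelled DUBs were enriched with NeutrAvidin, digested with LysC and trypsin, and run by diaPASEF LC-MS/MS, with values given as average log2 fragment/vehicle ratios by unpaired t-test on global-median-normalised Spectronaut quantities of proteins with ≥2 unique peptides.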

ATXN3 = ATXN3 (UniProt P54252)
ATXN3, sequence (P54252 whole entry): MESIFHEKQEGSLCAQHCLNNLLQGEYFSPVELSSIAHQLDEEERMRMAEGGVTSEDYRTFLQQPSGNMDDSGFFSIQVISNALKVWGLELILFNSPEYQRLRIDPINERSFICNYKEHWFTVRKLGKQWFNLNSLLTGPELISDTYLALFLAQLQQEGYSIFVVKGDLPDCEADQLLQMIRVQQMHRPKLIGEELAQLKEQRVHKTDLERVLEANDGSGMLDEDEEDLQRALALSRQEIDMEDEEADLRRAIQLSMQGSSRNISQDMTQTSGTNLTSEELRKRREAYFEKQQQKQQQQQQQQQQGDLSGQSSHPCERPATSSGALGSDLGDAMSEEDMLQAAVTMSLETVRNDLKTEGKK
How it was run: as §1

BAP1 = target: T2, BAP1 (UniProt Q92560)
T2 sequence (whole entry): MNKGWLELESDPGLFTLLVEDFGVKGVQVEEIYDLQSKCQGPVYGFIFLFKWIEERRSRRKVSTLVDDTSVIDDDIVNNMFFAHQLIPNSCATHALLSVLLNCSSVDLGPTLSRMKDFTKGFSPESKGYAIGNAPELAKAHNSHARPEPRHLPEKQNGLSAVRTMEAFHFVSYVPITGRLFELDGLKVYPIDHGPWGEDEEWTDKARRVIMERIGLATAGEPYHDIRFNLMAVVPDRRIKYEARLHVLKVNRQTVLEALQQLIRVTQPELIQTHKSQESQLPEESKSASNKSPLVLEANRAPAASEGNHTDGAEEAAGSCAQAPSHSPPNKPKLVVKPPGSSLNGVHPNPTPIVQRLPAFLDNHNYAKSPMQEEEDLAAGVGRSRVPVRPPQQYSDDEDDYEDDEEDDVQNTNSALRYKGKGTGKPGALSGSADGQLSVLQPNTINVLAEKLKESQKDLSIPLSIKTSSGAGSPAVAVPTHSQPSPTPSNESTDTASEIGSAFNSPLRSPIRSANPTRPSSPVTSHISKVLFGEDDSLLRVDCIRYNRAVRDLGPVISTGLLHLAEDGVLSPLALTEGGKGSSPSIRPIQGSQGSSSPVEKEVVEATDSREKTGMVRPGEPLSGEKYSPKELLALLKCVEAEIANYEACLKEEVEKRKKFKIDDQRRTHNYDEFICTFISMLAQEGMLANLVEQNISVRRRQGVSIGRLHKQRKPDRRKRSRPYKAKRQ
How it was run: as §1

EIF3F = EIF3F (UniProt O00303)
EIF3F, sequence (O00303 whole entry): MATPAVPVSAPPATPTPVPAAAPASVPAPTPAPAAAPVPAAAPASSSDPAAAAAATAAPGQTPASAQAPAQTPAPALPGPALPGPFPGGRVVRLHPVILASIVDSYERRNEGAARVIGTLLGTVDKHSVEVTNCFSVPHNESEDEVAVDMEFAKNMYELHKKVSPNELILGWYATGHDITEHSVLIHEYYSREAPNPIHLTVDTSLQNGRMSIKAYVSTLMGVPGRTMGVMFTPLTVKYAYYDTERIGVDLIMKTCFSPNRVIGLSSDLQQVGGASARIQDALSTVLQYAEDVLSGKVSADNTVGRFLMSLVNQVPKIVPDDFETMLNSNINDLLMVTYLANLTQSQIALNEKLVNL
How it was run: as §1

EIF3H = EIF3H (UniProt O15372)
EIF3H, sequence (O15372 whole entry): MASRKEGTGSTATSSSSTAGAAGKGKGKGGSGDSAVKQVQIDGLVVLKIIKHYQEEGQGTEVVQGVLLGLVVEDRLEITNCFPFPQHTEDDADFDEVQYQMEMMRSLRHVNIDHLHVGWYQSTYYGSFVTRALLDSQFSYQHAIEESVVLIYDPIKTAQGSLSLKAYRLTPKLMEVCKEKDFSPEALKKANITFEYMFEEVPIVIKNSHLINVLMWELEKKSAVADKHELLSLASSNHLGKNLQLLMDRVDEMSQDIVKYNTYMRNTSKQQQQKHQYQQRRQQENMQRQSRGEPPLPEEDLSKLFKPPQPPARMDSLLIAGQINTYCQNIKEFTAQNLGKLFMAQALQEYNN
How it was run: as §1

FAM105A = target: T3, FAM105A (UniProt Q9NUU6)
T3 sequence (whole entry): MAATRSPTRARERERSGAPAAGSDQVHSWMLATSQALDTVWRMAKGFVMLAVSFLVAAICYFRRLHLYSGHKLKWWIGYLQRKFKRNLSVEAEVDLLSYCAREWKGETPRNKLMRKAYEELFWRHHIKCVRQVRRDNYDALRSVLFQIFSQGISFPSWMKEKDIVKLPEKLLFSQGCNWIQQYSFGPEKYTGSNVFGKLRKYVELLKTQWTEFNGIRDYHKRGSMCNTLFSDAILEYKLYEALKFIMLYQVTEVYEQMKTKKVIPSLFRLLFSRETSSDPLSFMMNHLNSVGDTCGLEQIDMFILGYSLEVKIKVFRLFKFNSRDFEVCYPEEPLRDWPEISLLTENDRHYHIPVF
How it was run: as §1

OTUB1 = OTUB1 (UniProt Q96FW1)
OTUB1, sequence (Q96FW1 whole entry): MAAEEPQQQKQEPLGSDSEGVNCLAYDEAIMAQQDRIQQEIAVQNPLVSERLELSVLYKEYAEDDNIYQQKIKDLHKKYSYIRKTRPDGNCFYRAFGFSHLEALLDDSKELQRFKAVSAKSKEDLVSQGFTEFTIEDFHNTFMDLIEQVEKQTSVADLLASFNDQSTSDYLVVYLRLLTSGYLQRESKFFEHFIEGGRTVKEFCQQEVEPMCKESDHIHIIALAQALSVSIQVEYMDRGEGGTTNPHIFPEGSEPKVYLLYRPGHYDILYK
How it was run: as §1

OTUD4 = target: T4, OTUD4 (UniProt Q01804)
T4 sequence (whole entry): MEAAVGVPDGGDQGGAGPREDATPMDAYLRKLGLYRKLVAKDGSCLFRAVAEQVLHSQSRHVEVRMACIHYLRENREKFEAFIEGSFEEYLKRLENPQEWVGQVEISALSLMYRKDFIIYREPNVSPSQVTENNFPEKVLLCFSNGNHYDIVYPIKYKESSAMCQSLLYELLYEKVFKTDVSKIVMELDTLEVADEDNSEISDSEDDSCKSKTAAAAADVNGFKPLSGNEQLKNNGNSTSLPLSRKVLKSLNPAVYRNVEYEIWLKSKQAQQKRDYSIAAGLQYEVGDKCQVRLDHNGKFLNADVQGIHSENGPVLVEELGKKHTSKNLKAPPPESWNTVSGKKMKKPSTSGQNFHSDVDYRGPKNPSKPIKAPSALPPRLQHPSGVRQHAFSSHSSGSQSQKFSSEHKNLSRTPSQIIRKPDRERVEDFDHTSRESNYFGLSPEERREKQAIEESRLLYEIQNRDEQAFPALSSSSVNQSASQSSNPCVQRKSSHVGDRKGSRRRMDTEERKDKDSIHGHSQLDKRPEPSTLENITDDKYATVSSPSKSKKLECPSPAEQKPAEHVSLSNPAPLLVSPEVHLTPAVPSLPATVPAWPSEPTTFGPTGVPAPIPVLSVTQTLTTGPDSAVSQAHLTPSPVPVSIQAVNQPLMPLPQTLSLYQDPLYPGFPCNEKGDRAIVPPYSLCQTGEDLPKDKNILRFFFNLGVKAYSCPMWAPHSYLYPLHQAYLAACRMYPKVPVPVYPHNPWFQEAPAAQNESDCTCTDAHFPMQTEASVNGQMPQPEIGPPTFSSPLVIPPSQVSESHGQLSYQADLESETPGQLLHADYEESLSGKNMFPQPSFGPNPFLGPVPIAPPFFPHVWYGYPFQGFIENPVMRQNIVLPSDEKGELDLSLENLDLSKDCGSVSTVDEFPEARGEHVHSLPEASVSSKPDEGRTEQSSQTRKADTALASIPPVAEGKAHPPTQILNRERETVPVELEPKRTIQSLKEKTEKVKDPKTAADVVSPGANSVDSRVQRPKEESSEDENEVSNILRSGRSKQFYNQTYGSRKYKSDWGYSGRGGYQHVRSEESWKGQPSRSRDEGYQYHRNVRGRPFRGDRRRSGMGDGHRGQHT
How it was run: as §1

OTUD5 = target: T5, OTUD5 (UniProt Q96G74)
T5 sequence (whole entry): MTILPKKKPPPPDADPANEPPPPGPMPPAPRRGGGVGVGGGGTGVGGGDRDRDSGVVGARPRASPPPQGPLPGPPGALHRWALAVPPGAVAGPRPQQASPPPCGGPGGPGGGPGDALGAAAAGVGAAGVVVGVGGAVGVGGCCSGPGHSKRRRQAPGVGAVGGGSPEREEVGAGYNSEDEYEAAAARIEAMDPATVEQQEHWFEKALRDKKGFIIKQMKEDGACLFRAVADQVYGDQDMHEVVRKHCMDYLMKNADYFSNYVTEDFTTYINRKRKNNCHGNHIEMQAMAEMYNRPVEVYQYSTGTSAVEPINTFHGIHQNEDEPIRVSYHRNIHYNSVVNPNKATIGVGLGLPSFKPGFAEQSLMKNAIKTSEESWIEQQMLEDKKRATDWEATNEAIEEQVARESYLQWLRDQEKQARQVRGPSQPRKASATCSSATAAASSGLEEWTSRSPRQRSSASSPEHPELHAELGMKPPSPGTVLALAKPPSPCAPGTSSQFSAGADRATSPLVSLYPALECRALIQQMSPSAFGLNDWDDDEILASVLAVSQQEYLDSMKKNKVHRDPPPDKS
How it was run: as §1

## O=C(CCl)Nc1ccc2c(c1)OC(F)(F)O2
ALG13
  log2 ratio of Biotin-Ahx-Ub-VS probe labelling: 0.0874
ATXN3
  log2 ratio of Biotin-Ahx-Ub-VS probe labelling: -0.411
BAP1
  log2 ratio of Biotin-Ahx-Ub-VS probe labelling: -1.92 (active)
EIF3F
  log2 ratio of Biotin-Ahx-Ub-VS probe labelling: -0.0462
EIF3H
  log2 ratio of Biotin-Ahx-Ub-VS probe labelling: 0.0852
FAM105A
  log2 ratio of Biotin-Ahx-Ub-VS probe labelling: -0.278
OTUB1
  log2 ratio of Biotin-Ahx-Ub-VS probe labelling: 0.13
OTUD4
  log2 ratio of Biotin-Ahx-Ub-VS probe labelling: -0.422
OTUD5
  log2 ratio of Biotin-Ahx-Ub-VS probe labelling: -0.515
